The panel holds about 79,000 compounds, 15% with a hit somewhere; the sample as a whole holds those more often. Values without a mark were called inactive. Calls of active or inactive are those of the source. No stated cut-off is given here; in the data, active means growth inhibition above about 70%; inactive means the rest.

We go through 20 compounds from PubChem BioAssay (NCI).

A short description of experiment [1]: NCI Yeast Anticancer Drug Screen. Data for the rad50 strain (AID 155).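 Further: 0% = growth of vehicle-only cultures of the same strain.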 Conditions: S. cerevisiae rad50 strain growth inhibition; at 50.0 µM; hits give high values. Summed up: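 Relative growth inhibition (compound vs vehicle) was measured in yeast with a defined repair-gene alteration.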
A short description of experiment [2]: NCI Yeast Anticancer Drug Screen. Data for the mec2-1 strain (AID 157). Conditions: S. cerevisiae mec2-1 strain, at 50.0 µM, hits give high values. Summed up:
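Each compound was tested on mec2-1 yeast, a strain altered in DNA damage repair or cell cycle control. Growth inhibition is reported relative to vehicle.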

The nature of experiment [3]: NCI Yeast Anticancer Drug Screen. Data for the sgs1 mgt1 strain (AID 161).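 Further: 0% = growth of cultures given vehicle only.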 The note with it: S. cerevisiae sgs1 mgt1 strain, at 50.0 µM, hits give high values. Summed up: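 Inhibition of yeast growth, normalised to vehicle-treated controls, is reported for a strain bearing genetic alterations in DNA damage repair.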
Experiment [4] can be described thus: NCI Yeast Anticancer Drug Screen. Data for the cln2 rad14 strain (AID 165).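 Further: 0% = growth equal to vehicle treated cultures.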 The note with it: S. cerevisiae cln2 rad14 strain, at 50.0 µM, hits give high values. Summed up: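 Test compounds were added to cln2 rad14 yeast cultures; inhibition of growth was then determined by comparison with vehicle treatment.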
Experiment [5] is described as follows: NCI Yeast Anticancer Drug Screen. Data for the bub3 strain (AID 167). Conditions: S. cerevisiae bub3 mutant strain, at 50.0 µM, hits give high values. Summed up:
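Screening used yeast with an engineered genetic alteration affecting cell cycle control. Compound-exposed cultures were compared with vehicle cultures, and reduced growth was taken as inhibition.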

Experiment [6] can be described thus: NCI Yeast Anticancer Drug Screen. Data for the mlh1 rad18 strain (AID 175). The note with it: S. cerevisiae mlh1 rad18 strain growth inhibition; at 50.0 µM; hits give high values. The procedure, abridged:
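Inhibition values reflect reduced growth of mutant yeast versus vehicle-treated controls following compound exposure; the mutations affect DNA damage repair.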

Consider `O=C(Nc1ccc(F)cc1)c1ccc(Cl)cc1Cl`, for which the growth inhibition is -7.4% in experiment [1]; -28.4% in experiment [2]; -9% in experiment [3]; 13.7% in experiment [4]; -4.2% in experiment [5]; -2.35% in experiment [6].
As to `N/C(=N\c1nc(N)cc(N)n1)Nc1ccc(S(N)(=O)=O)cc1`, the growth inhibition in experiment [1] was -15.2%; in experiment [2], 4.25%; in experiment [3], -6.25%; in experiment [4] it was -32.2%; in experiment [5], -5.6%; in experiment [6] it was -4.15%.
In the case of `CCOC(=O)CCCCCC#N`, the growth inhibition in experiment [1] is 1.35%; in experiment [2], -18.4%; in experiment [3], -6.1%; in experiment [4], -1.75%; in experiment [5], -9.5%; in experiment [6], -0.15%.
Consider `CCOC1(COP(=O)(OCc2ccccc2)OCc2ccccc2)COC(COP(=O)(OCc2ccccc2)OCc2ccccc2)(OCC)CO1` (stereo not given), for which the growth inhibition is -30.1% in experiment [1]; -25.6% in experiment [2]; -16.2% in experiment [3]; 2.2% in experiment [4]; -3.75% in experiment [5]; -22.8% in experiment [6].
On to `Cc1ccc(S(=O)(=O)N2CC(O)C=Cc3ccccc32)cc1` (stereo not given), for which the growth inhibition is 5.4% in experiment [1]; -3.1% in experiment [2]; -4.45% in experiment [3]; 17.5% in experiment [4]; 5.15% in experiment [5]; 9.85% in experiment [6].
For the compound `CC1CCc2nc(N)nc(CC3CC(=O)NC(=O)C3)c2C1` (stereo not given), the growth inhibition in experiment [1] was -2.75%; in experiment [2], -5.65%; in experiment [3], -8.7%; in experiment [4] it was -45.5%; in experiment [5], -12.8%; in experiment [6], -3.2%.
In the case of `COc1cc(C(C)(C)C)c2oc3c(c2c1)C(=O)C(C(C)(C)C)=CC3(OC)OC`, the growth inhibition in experiment [1] is 13.4%; in experiment [2], -6.75%; in experiment [3], -17%; in experiment [4], 6.4%; in experiment [5], 2.25%; in experiment [6], -1.65%.
Take `COC1/C=C/C(C)C(C(C)C(OC)C(C)CCC(=O)C(C)C(C/C=C/N(C)C=O)OC)OC(=O)/C=C/C=C(\C)CC(OC)C(OC)C2=CC(=O)O[C@@H](C(C)C(OC)CC(OC)/C=C/C(C)C(O)C1)[C@H]2O` (stereo not given in full): the growth inhibition in experiment [1] was 86.8% (active); in experiment [2], 90.2% (active); in experiment [3] it was 90% (active); in experiment [4] it was 89.8% (active); in experiment [5] it was 87.7% (active); in experiment [6], 91% (active).
For the compound `C/C=C1\C(=O)OC2CCN3CCC(COC(=O)C(C)(O)C(C)C1O)C23` (stereo not given), the growth inhibition in experiment [1] was 11.2%; in experiment [2], -7.65%; in experiment [3], -24.6%; in experiment [4], -13.7%; in experiment [5], -46.5%; in experiment [6], -60.2%.
As to `O=C(NC(Cc1ccccc1)C(=O)O)Oc1ccc2ccccc2c1` (stereo not given), the growth inhibition in experiment [1] was 2.9%; in experiment [2], 8.25%; in experiment [3], 6.1%; in experiment [4], -0.95%; in experiment [5] it was -4.8%; in experiment [6] it was -5.2%.
As for `CNC(=S)SC1=NS(=O)(=O)c2ccccc2N1`, the growth inhibition in experiment [1] was -9.1%; in experiment [2], -5.05%; in experiment [3], -2.75%; in experiment [4], 12.4%; in experiment [5] it was -9.75%; in experiment [6] it was 23.4%.
In the case of `O=C(/C=C/c1ccsc1)c1ccsc1`, the growth inhibition in experiment [1] was -38.9%; in experiment [2] it was -51.9%; in experiment [3] it was -22.9%; in experiment [4], 3.6%; in experiment [5] it was 9.5%; in experiment [6], -3.05%.
Regarding `O=c1[nH][nH]c(=O)c2nc3c(nc12)c1nc2c(=O)[nH][nH]c(=O)c2nc1c1nc2c(=O)[nH][nH]c(=O)c2nc31`, the growth inhibition in experiment [1] is -1.6%; in experiment [2], 21.4%; in experiment [3], 21.1%; in experiment [4], -2.55%; in experiment [5], -11.1%; in experiment [6] it was 8.2%.
Regarding `N#CCCC1(c2ccccc2)CCC/C(=C/c2ccccc2)C1=O` (stereo not given), the growth inhibition in experiment [1] is 11.8%; in experiment [2], 14.1%; in experiment [3], 1.7%; in experiment [4], 7.1%; in experiment [5], 17.4%; in experiment [6], 3%.
On to `C#CCNC(=O)NC(CCCCNC(=O)OCc1ccccc1)C(=O)OCc1ccccc1` (stereo not given), for which the growth inhibition in experiment [1] is -7.05%; in experiment [2] it was 2.9%; in experiment [3], -10.8%; in experiment [4], 10.3%; in experiment [5] it was 3.55%; in experiment [6], -4.8%.
For the compound `CC1=CC2OC3C(OC(=O)c4ccccc4)C(OC(=O)c4ccccc4)C(C)(C2(COC(=O)c2ccccc2)CC1)C31CO1` (stereo not given), the growth inhibition is 6.3% in experiment [1]; -3.1% in experiment [2]; 1.55% in experiment [3]; 7.8% in experiment [4]; 4.85% in experiment [5]; 17.7% in experiment [6].
With `CC(C)(C)NN=C1C(C)(C)C(=NNC(C)(C)C)C1(C)C`, the growth inhibition in experiment [1] was -24%; in experiment [2] it was -30.1%; in experiment [3] it was -13.8%; in experiment [4] it was 13.9%; in experiment [5], -23.1%; in experiment [6], -10.9%.
In the case of `CC(=O)Nc1ccc(/C=N/Nc2c3ccccc3nc3ccccc23)cc1`, the growth inhibition is -3.3% in experiment [1]; 13.8% in experiment [2]; 0.3% in experiment [3]; -4.4% in experiment [4]; 6.75% in experiment [5]; 0.4% in experiment [6].
Turning to `COc1ccc2c(c1)OC1(OCCO1)[C@@H]1C2CC[C@@]2(C)C1CCC21OCCO1` (stereo not given in full), the growth inhibition was 48.2% in experiment [1]; 17.9% in experiment [2]; 38.9% in experiment [3]; 28.8% in experiment [4]; 15.8% in experiment [5]; 58.5% in experiment [6].
In the case of `COC(=O)CC1(C(=O)OC)Nc2ccc(Cl)cc2C(=O)O1` (stereo not given), the growth inhibition in experiment [1] was -2.55%; in experiment [2] it was 1.85%; in experiment [3], 12.5%; in experiment [4] it was -19.6%; in experiment [5], -9.5%; in experiment [6], -11.8%.
